High-throughput results as filed in PubChem BioAssay.
FEN1 inh: human FEN1 inhibition; P39748; Recombinant FEN1 flap cleavage, fluorescence, 15 min; Potency, µM (series often up to 114 µM), without a hit: at the highest dose activity change, negative = inhibition, actives largely listed as inhibitors; hit rate 0.35% among 390,000; AID 588795; note: potency is the fitted concentration of half-maximal effect; % is set by controls: 0 for no effect and ±100 for the full control effect; nearly all actives have a fitted effect of over 65% in size
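Steps: FEN1 (10 nM) dispensed; compound added by pin tool; 15 min at room temperature; substrate added to 50 nM final; reads at 0 min and 15 min; data normalized and fitted (four-parameter Hill).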
Pol eta inh-1: inhibitors of human DNA polymerase eta; hit rate 1.2% among 390,000; recombinant Pol eta, fluorescent DNA replication assay; Potency, µM (doses to about 114 µM), without a hit: at the top dose activity change, negative = inhibition, hits mostly inhibitors; note: potency is the fitted concentration of half-maximal effect; % is set by controls: 0 for no effect and ±100 for the full control effect
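Fluorescent replication assay: 50 nM final substrate added after a 15 min room-temperature compound preincubation with 10 nM enzyme. Signal taken at 0 min and again at 10 min.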
PGK inhibitor: blocks T. brucei phosphoglycerate kinase. P07378. PGK/GAPDH coupled, Kinase-Glo luminescence, 60 min. Potency, µM (highest dose often 57.5 µM), inactives show at the highest dose activity change, negative = inhibition, actives largely listed as inhibitors. hit rate 0.043% among 380,000; note: potency is the fitted concentration of half-maximal effect; % is set by controls: 0 for no effect and ±100 for the full control effect; nearly all actives have a fitted effect of over 60% in size
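Luminescent ATP detection (Kinase-Glo Plus) follows a 60-minute room-temperature incubation, with wells lacking PGK as controls. Buffer: 100 mM TEA (pH 7.6), 5 mM MgCl2, 0.01% Tween-20. Coupling enzyme GAPDH (100 nM final) supplies unstable 1,3-BPG in-well.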
Pol kappa inh-1: blocks human DNA polymerase kappa activity. Q9UBT6. purified Pol kappa, fluorescent DNA synthesis assay, 10 min. Potency, µM (doses to about 107 µM), inactives show top-dose activity, negative = inhibition, hits mostly inhibitors. hit rate 0.53% among 400,000; note: potency is the fitted concentration of half-maximal effect; % is set by controls: 0 for no effect and ±100 for the full control effect
Target sequence (Q9UBT6 whole entry, looked up): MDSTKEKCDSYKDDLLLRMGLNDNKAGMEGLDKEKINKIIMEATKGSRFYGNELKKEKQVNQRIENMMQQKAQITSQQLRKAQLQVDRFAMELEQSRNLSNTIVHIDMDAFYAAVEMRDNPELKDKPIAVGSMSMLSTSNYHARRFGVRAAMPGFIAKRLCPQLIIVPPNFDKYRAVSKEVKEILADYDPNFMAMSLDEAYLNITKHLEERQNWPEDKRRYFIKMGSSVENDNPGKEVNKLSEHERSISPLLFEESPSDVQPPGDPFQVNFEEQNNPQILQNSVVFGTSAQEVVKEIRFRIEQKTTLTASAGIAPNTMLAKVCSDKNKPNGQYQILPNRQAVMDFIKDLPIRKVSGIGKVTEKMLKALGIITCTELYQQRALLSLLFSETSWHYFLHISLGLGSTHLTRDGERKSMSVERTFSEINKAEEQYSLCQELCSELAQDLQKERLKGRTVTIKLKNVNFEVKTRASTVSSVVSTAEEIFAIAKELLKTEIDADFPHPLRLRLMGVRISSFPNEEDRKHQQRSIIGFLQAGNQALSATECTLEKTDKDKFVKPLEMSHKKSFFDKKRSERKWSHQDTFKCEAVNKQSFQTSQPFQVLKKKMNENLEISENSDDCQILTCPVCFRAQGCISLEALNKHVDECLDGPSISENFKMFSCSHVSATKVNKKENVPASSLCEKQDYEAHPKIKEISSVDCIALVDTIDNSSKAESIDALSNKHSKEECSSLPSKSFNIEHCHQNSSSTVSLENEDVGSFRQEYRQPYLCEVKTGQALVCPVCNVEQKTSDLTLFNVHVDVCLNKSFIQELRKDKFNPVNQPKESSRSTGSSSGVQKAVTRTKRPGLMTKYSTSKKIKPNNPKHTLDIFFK
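First, compounds were pin-transferred onto 10 nM Pol kappa. After 15 min at room temperature, substrate was added to 50 nM final. Fluorescence was then measured kinetically at 0 and 10 min.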
Pol beta inh: DNA polymerase beta (human) inhibition; Pol beta primer extension/strand displacement, fluorescence kinetic; Potency, µM (series often up to 114 µM), for inactives: top-dose activity change, negative = inhibition, most hits filed as inhibitors; hit rate 1.3% among 340,000; note: potency is the fitted concentration of half-maximal effect; % is set by controls: 0 for no effect and ±100 for the full control effect
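Curves were derived by four-parameter Hill fits of normalized qHTS data. The kinetic fluorescent primer-extension read was taken at 0 and 10 min after 50 nM substrate, following a 15 min room-temperature preincubation of 10 nM enzyme with compounds.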
Pol iota inh: DNA polymerase iota (human) inhibition; Q9UNA4; Pol iota fluorescent replication assay, 10 min; Potency, µM (series often up to 115 µM), without a hit: top-dose activity, negative = inhibition, actives largely listed as inhibitors; hit rate 1% among 390,000; AID 588590; note: potency is the fitted concentration of half-maximal effect
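Pol iota at 10 nM preincubated 15 min with compounds at room temperature; reaction started with fluorescent substrate, 50 nM final. Fluorescence read kinetically at 0 and 10 min; buffer-only wells as negative control.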
BAZ2B inh: confirmation of human BAZ2B bromodomain inhibitors; shares compounds with Pol kappa inh-1; AlphaScreen BAZ2B / biotin-H3K14Ac peptide displacement; Potency, µM, actives largely listed as inhibitors; hit rate 100% among 25; AID 588809; calls by dose curve
AlphaScreen ctr: AlphaScreen signal interference, BAZ2B hit counter-screen; shares compounds with Pol kappa inh-1; AlphaScreen biotin-His6 peptide bead counterscreen, signal decrease; Potency, µM (titrated, usually from 57.1 µM), inactives show at the top dose activity change, negative = inhibition, hits mostly inhibitors; 25 tested, under 10 active; AID 588859;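 active = clear concentration-dependent signal drop in the bead assay lacking the target, so a primary-screen artifact; inconclusive = weak, partial or single-dose response; inactive = no response, so a real primary hit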
TbPGK inh: TbPGK inhibition, hit validation; shares compounds with Pol kappa inh-1; TbPGK coupled GAPDH assay, Kinase-Glo luminescence; Potency, µM (doses to about 57.5 µM), without a hit: top-dose activity change, negative = inhibition, hits mostly inhibitors; hit rate 79% among 500; note: potency is the fitted concentration of half-maximal effect; % is set by controls: 0 for no effect and ±100 for the full control effect; nearly all actives have a fitted effect of over 65% in size
Pol iota confirm: Human Pol iota inhibitor confirmatory assay. shares compounds with Pol kappa inh-1. Pol iota primer extension, TAMRA/BHQ fluorescence. Potency, µM, usual class: inhibitors. hit rate 77% among 1,500. AID 720496; note: potency is the fitted concentration of half-maximal effect
GALK inh confirm: confirmation of human galactokinase (GALK) inhibitors | shares compounds with Pol eta inh-1 | purified GALK, Kinase-Glo ATP depletion luminescence | Potency, µM (top dose mostly 115 µM), inactives show top-dose activity, negative = inhibition, usual class: inhibitors | hit rate 70% among 150 | AID 2015
Redox cycling: counter-screen for GALK inhibitors: redox cycling H2O2 generation | Potency, µM (doses to about 115 µM), for the others: at the top dose activity change, negative = H2O2 signal, usual class: inhibitors | hit rate 40% among 150 | shares compounds with Pol eta inh-1 | Phenol red-HRP H2O2 redox cycling, absorbance 600 nm | AID 2035
HEK293 tox: HEK-293 cytotoxicity, GALK inhibitor secondary. hit rate 10% among 170. Potency, µM (series often up to 46.1 µM), for inactives: at the top dose activity change, negative = cytotoxicity, hits mostly inhibitors. AID 2547. shares compounds with Pol eta inh-1. HEK-293 viability, ATP luminescence (CellTiter-Glo), 24/48 h; note: potency is the fitted concentration of half-maximal effect; % is set by controls: 0 for no effect and ±100 for the full control effect
Pol kappa inh-2: confirmation of human DNA polymerase kappa inhibitors; Potency, µM, hits mostly inhibitors; AID 720501; shares compounds with Pol eta inh-1; hit rate 76% among 920; purified Pol-kappa, fluorescent strand-displacement substrate; note: potency is the fitted concentration of half-maximal effect
Pol eta inh-2: confirmation of human DNA polymerase eta inhibitors; AID 720502; Pol eta primer extension, TAMRA/BHQ fluorescence, 10 min; shares compounds with Pol eta inh-1; Potency, µM, most hits filed as inhibitors; hit rate 64% among 2,600; note: potency is the fitted concentration of half-maximal effect
An asterisk follows results filed as active; ? = inconclusive; · = not tested or not shown; [ ] = another dose, or the depositor's remark. A selection: hits, their analogues and other compounds. The true share with any hit is near 2.4%. Unless noted, calls come from the whole dose curve; as a rule, active = well fitted curve in the direction sought with a large enough effect; inconclusive = small, poorly fitted or top-dose-only effect, or another doubt; inactive = no such curve, though single readings can be large; an effect the other way counts as inactive or inconclusive.

SMILES | FEN1 inh | Pol eta inh-1 | PGK inhibitor | Pol kappa inh-1 | Pol beta inh | Pol iota inh | Pol iota confirm | Pol kappa inh-2 | Pol eta inh-2 | others
COC(=O)COc1ccc(C[C@@H](C)NC[C@H](O)c2cccc(Cl)c2)cc1 | · | · | · | 9%[60.1 µM] | · | · | · | · | ·
CCOc1cncc(/C=C/CCNC)c1 | · | · | · | 17%[60.1 µM] | · | · | · | · | ·
Cc1cc(/C=C2\C(=O)NC(=O)N(Cc3ccccc3Cl)C2=O)c(C)n1-c1ccc(C(=O)O)cc1 | -25% | 10µM* | ? | 50µM* | 16µM* | 8.9µM* | 21* | · | 24*
CCCOCCN(C(=O)CCl)c1c(CC)cccc1CC | · | · | · | 15%[60.1 µM] | · | · | · | · | ·
NC(=O)c1ccc(N=Cc2c(O)n(Cc3ccco3)c(=O)[nH]c2=O)cc1 | 40µM* | 22µM* | ? | 50µM* | ? | 11µM* | 30* | 30* | 48* | TbPGK inh=9.2µM*
C[n+]1c2cc(N)ccc2cc2ccc(N)cc21 | 8.9µM* | 45µM* | 4% | 22µM* | · | 7.9µM* | 9.5* | 7.5* | 30*
Cc1ccc(N2C(=O)NC(=O)/C(=C/c3ccc(-c4ccc(C(=O)O)c(Cl)c4)o3)C2=O)cc1 | ? | 8.9µM* | -19% | -91% | 14µM* | 20µM* | ? | · | 30*
Cc1ccc(/C=C2\C(=O)NC(=S)N(c3cccc(F)c3)C2=O)o1 | ? | 7.1µM* | -18% | 32µM* | -3% | ? | 34* | · | 17*
NC(=O)C(CC(=O)O)NC(=O)[C@@H]1CCOc2c(I)cc([N+](=O)[O-])cc2C(=O)N[C@@H](CO)C(=O)N[C@@H](Cc2ccc(O)cc2)C(=O)N1 (stereo not given in full) | ? | 20µM* | ? | 35µM* | 0% | ? | · | · | 30*
Cc1ccc(N2C(=O)NC(=O)/C(=C\c3cc(C)n(-c4ccc(C(=O)O)cc4)c3C)C2=O)cc1 | -30% | 35µM* | -8% | ? | ? | 25µM* | · | · | ?
C(=C\c1ccccc1)/CN1CCN(CCOC(c2ccccc2)c2ccccc2)CC1 | · | · | · | 0%[19.4 µM] | · | · | · | · | ·
CC1O[C@@H](O[C@@H]2C(O)C[C@H](O[C@@H]3C(O)C[C@@H](OC4CC[C@@]5(C)C6CC[C@]7(C)C(C8=CC(=O)OC8)CC[C@@]7(O)C6CC[C@@H]5C4)OC3C)OC2C)CC(O)[C@H]1O (stereo not given in full) | · | · | · | -7%[60.1 µM] | · | · | · | · | ·
C=C(C)C(=O)Nc1cccc(C2=NOC3(C2)C[C@@H](C(N)=O)N(C(=O)C2(C)CC2)C3)c1 (stereo not given in full) | ? | 3.2µM* | ? | 45µM* | 1.1µM* | 50µM* | ? | · | 9.5* | BAZ2B inh=1.3*;AlphaScreen ctr=?;TbPGK inh=?
O=C1C(=O)c2ccccc2-c2ccccc21 | -17% | 2.5µM* | ? | -8% | ? | 0.71µM* | · | · | · | TbPGK inh=4.1µM*;GALK inh confirm=1.9µM*;Redox cycling=0.84µM*;HEK293 tox=7.1µM*
Cc1cc(/C=C2\C(=O)NC(=O)N(Cc3ccco3)C2=O)c(C)n1-c1ccc(C(=O)O)cc1 | -22% | 18µM* | ? | ? | ? | 18µM* | 19* | · | 27*
O=C1C(=O)c2cccc3cccc1c23 | 8% | -20% | 2% | -5% | 1% | 4% | · | · | ·
C=C(C)C(=O)Nc1cccc(C2=NOC3(C2)C[C@@H](C(N)=O)N(C(=O)/C=C/CC)C3)c1 (stereo not given in full) | -15% | 7.9µM* | ? | 28µM* | 3.5µM* | 16µM* | ? | 19* | 19* | BAZ2B inh=10*;AlphaScreen ctr=-7%;TbPGK inh=?
CCOc1ccc(N2C(=O)/C(=C/c3ccc(C)o3)C(=O)NC2=S)cc1 | 22µM* | 4µM* | ? | 28µM* | 28µM* | 8.9µM* | · | · | 30*
CCC(C)N1C(=O)/C(=C\c2ccc(N3CCCCCC3)cc2)C(=O)NC1=S (stereo not given) | -5% | 6% | -9% | -13% | -23% | 87% | · | · | ·
Cc1c(Cl)cccc1N1C(=O)NC(=O)/C(=C\c2cc(C)n(-c3cccc(C(=O)O)c3C)c2C)C1=O | 0% | 35µM* | -7% | 79µM* | ? | 11µM* | · | · | ?
CCOc1ccc(N2C(=O)NC(=O)/C(=C\c3ccc(N4CCCCC4)o3)C2=O)cc1 | 2% | -21% | -1% | -5% | 4%[57.1 µM] | 31% | · | · | ·
